ALOX12 inhib = qHTS Assay for Inhibitors of 12-hLO (12-human lipoxygenase) | actives 0.12% (n = 150,000) | Polyunsaturated fatty acid lipoxygenase ALOX12 (Homo sapiens), P18054 | purified 12-hLO, xylenol orange hydroperoxide absorbance | Potency, µM (titrated, usually from 57.1 µM), hits mostly inhibitors; note: nearly all actives have a fitted effect of over 55% in size
Target sequence (P18054 whole entry, looked up): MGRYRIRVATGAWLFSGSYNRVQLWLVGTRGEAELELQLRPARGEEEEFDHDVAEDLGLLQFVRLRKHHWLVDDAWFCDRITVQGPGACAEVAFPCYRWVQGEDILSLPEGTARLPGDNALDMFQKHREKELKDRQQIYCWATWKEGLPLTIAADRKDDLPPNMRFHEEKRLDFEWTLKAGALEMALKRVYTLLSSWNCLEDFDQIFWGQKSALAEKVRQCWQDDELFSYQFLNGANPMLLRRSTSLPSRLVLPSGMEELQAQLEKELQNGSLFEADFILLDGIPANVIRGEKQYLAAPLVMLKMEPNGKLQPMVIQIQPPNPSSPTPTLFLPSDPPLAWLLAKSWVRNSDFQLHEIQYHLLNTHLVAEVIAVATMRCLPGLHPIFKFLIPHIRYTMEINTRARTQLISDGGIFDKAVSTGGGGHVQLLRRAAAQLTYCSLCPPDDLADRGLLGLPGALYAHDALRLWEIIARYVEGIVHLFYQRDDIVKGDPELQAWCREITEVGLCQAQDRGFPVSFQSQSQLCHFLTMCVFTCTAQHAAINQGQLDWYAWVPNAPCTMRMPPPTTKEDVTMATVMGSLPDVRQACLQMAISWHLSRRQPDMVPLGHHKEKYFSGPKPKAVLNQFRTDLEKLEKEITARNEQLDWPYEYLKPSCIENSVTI
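150 nM 12hLO, 25 mM Hepes pH 7.0 + 0.01% Triton X-100; cpd preinc 15 min RT; 40 uM arachidonic acid, 30 min RT; Fe-XO 30 min; A573/A405 ratio as read-out.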
PNC inhibitor = High Content Assay for Compounds that inhibit the Assembly of the Perinucleolar Compartment; PC3M PTB-GFP, PNC prevalence imaging, 16 h; hits give low values; activity change (PNC), negative = inhibition, % at 10 µM; actives 3.1% (n = 140,000);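 active = readout at or below -70, meaning at least 70% loss of cells showing the perinucleolar compartment, a nuclear body marking cancer cells; inconclusive = readout between -30 and a set limit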
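PC3M cells stably expressing PTB-GFP, 750–1000 cells/well, treated 16 h at 37 °C with compound (23 nl of library stock), in duplicate. After paraformaldehyde fixation and Hoechst stain, imaged at 20x; PNC prevalence scored by image analysis.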
ALDH1A1 inh = qHTS Assay for Inhibitors of Aldehyde Dehydrogenase 1 (ALDH1A1); Aldehyde dehydrogenase 1A1 (Homo sapiens), P00352; Purified ALDH1A1, NADH fluorescence, propionaldehyde substrate; Potency, µM (top dose mostly 75.3 µM), actives largely listed as inhibitors; actives 7.3% (n = 220,000); AID 1030, 2008; active = well fitted inhibition curve with a large enough effect, not every such curve was filed as active; inconclusive = small, poorly fitted or top-dose-only effect, or another doubt; inactive = no such curve, though single readings can be large or run the other way
HPGD block = qHTS Assay for Inhibitors of HPGD (15-Hydroxyprostaglandin Dehydrogenase). 15-hydroxyprostaglandin dehydrogenase [NAD(+)] (Homo sapiens), P15428. purified HPGD, NADH fluorescence kinetic, PGE2 substrate. Potency, µM, actives largely listed as inhibitors. actives 4.3% (n = 150,000). AID 894, 2007; active = well fitted inhibition curve with a large enough effect, not every such curve was filed as active; inconclusive = small, poorly fitted or top-dose-only effect, or another doubt; inactive = no such curve, though single readings can be large or run the other way
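NADH formation kinetics: reaction with 30 uM PGE2 and 1 mM NAD+ (final), 20 nM enzyme, Tris-HCl pH 8 with Tween 20, after 15 min compound preincubation at room temperature. Fluorescence change, last versus first of five reads.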
GLA inh pH 4.5 = qHTS Assay for Inhibitors of Human alpha-Galactosidase at pH 4.5. Alpha-galactosidase A (Homo sapiens), P06280. purified enzyme, 4-MU-alpha-Gal fluorescence, pH 4.5. activity change, negative = inhibition, % at 105 µM. 230,000 tested, under 10 active. AID 1467, 2008
aGal spleen mod = qHTS Assay for Inhibitors and Activators of Human alpha-Galactosidase From Spleen Homogenate; human spleen homogenate, 4MU-alpha-Gal fluorescence, 40 min; Potency, µM (doses to about 80 µM), most hits filed as inhibitors; actives 0.008% (n = 240,000); AID 2107, 2009
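Human spleen homogenate (1 ug) was the enzyme source, with 4-methylumbelliferyl-alpha-D-galactopyranoside (1 mM final) in pH 5.0 citrate buffer with 0.01% Tween-20. Compounds were titrated; after 40 min at 37C, NaOH/glycine stop, 4-MU fluorescence read; AC50 from Hill fits.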
A number is an active result; - = inactive; ? = inconclusive; . = no result shown; [ ] = remark or other dose. Sampled rows, rich in hits. Any-hit rate of the full collection: about 10%. Unless noted, calls come from the whole dose curve; as a rule, active = well fitted curve in the direction sought with a large enough effect; inconclusive = small, poorly fitted or top-dose-only effect, or another doubt; inactive = no such curve, though single readings can be large; an effect the other way counts as inactive or inconclusive.

SMILES	ALOX12 inhib	PNC inhibitor	ALDH1A1 inh	HPGD block	GLA inh pH 4.5	aGal spleen mod
O=C(O)/C=C/c1cn(-c2ccccc2)nc1-c1cc2ccccc2o1	.	.	.	.	-	-
CC(C)CCNC(=O)CCCC1=NS(=O)(=O)c2ccccc2N1	-	?	-	-	-	-
Cc1ccc2cc(CN(CC3CCCO3)S(=O)(=O)c3ccccc3)c3nnnn3c2c1 (stereo not drawn)	-	-100	7.1µM	-	-	-
CN1C[C@H](c2ccccc2)C(O)([C@]2(c3ccccc3)CN(C)C[C@@H](c3ccccc3)C2=O)[C@H](c2ccccc2)C1 (stereo partly drawn)	-[11.4 µM]	.	-[13.5 µM]	-	.	.
COc1ccccc1-n1cnnc1SCC(=O)Nc1cccc(S(=O)(=O)N2CCCCC2)c1	-	?	0.631µM	-	-	-
COc1ccccc1Nc1nc(-c2sc(NC(=O)c3cccc(Cl)c3)nc2C)cs1	-	-	?	-	-	-
O=C(CNC(=S)N(Cc1ccccc1F)C1CCCCC1)NCC1CCCO1 (stereo not drawn)	.	.	7.1µM	.	-	-
COc1ccccc1N(C)S(=O)(=O)c1ccc(C(=O)OCC(=O)N(C)c2ccccc2)cc1	.	.	32µM	.	-	-
Cc1ccc(OCC(O)Cn2c(NCCc3ccccc3)nc3c2c(=O)[nH]c(=O)n3C)cc1 (stereo not drawn)	-	-	-	-	-	-
Cc1ccc(CSCCNC(=O)/C=C/c2ccccc2Cl)cc1	?	-	4.5µM	8.9µM	-	-
Cn1nc2c3ccccc3n(Cc3ccccc3)c2nc1=S	.	.	.	.	-	-
Cc1cccc(Cn2c(O)c(N=NC(=S)Nc3ccccc3F)c3ccccc32)c1	.	.	?	.	-	-
CN(c1ccccc1)S(=O)(=O)c1ccc(C(=O)NCc2ccccn2)cc1	.	.	-	.	-	-
O=c1[nH]n(-c2cccc3cccnc23)c(=O)c2ccccc12	-	-	-	25µM	-	-
CC(=O)c1ccc(OCCCC(=O)NC2CCCc3ccccc32)cc1 (stereo not drawn)	-	-	-	-	-	-
O=C(CCN1C(=O)c2ccccc2C1=O)Nc1ccc2c(c1)OCCO2	-	-89	?	-	-	-
COc1ccc(-c2nnnn2C)cc1S(=O)(=O)NCCc1ccccc1	-	?	-	-	-	-
COc1cccc(-c2cc(=O)c3ccc(OC)cc3o2)c1	-	.	?	?	-	-
N=C1C(c2nc3ccccc3[nH]2)=C(O)CN1c1ccc(CC(=O)O)cc1	-	-	24µM	-	-	-
Cc1cccc(-n2c(SCc3ccc([N+](=O)[O-])cc3)nnc2-c2c[nH]c3ccccc23)c1	.	.	-	.	-	-
Cc1cc(C2(c3cc(C)c(O)cc3C)OS(=O)(=O)c3ccccc32)c(C)cc1O	-	.	28.2µM	-	.	-
COC(=O)c1ccc(NC(=O)CNc2ccccc2)cc1	.	.	22µM	.	-	-
O=C(N/N=C/c1ccc(Cl)cc1)c1sccc1OCc1ccc(F)cc1	-	-119	-	-	-	-
N#C/C(=C/c1ccc(O)c(O)c1)C(=O)OC/C=C/c1ccccc1	.	.	4.5µM	.	.	-
COc1ccc2[nH]c(=O)c(CN(Cc3cccs3)C(=S)Nc3cccc(C)c3)cc2c1	-	-100	?	?	-	-
SMILES	ALOX12 inhib	PNC inhibitor	ALDH1A1 inh	HPGD block	GLA inh pH 4.5	aGal spleen mod
O=c1c2ccccc2nc(-c2ccccc2)n1Cc1ccccc1	-	?	16µM	-	-	-
O=c1cc(-c2ccccc2F)oc2ccccc12	-	-	-	13µM	-	-
COCCN=c1scc(-c2ccccc2)n1/N=C/c1c[nH]c2ccccc12	-	-	?	-	-	-
Cc1ccc2c(CN3CCCc4ccccc43)cc(=O)oc2c1C	-	?	16µM	-	-	-
c1ccc(Cc2nnc3sc(C4COc5ccccc5O4)nn23)cc1 (stereo not drawn)	-	?	25µM	14µM	-	-
CNC(=O)/C(C#N)=c1\s/c(=C/C(=O)OC)c(=O)n1-c1ccccc1	-	-	-	-	-	-
C=CCn1c(SCn2nnc3ccccc3c2=O)nnc1-c1ccc(F)cc1	-	-	-	-	-	-
CN(C(=O)c1cc2sccc2n1C)C1CCCCC1	-	-	?	18µM	-	-
Cc1nn(-c2ccc(S(=O)(=O)O)cc2)c(O)c1N=Nc1ccc(-c2ccc(N=Nc3ccc4c(S(=O)(=O)O)cc(S(=O)(=O)O)c(N)c4c3O)c(O)c2)cc1O.[Cu].[Cu]	-[11.4 µM]	.	?	0.794µM	.	.
Cc1nn(-c2ccccc2)c(C)c1NC(=O)COc1ccc(C#N)cc1	-	-80	-	-	-	-
CCn1ncc([C@@H]2C[C@H]3CN(Cc4cccc(Cl)c4)C(=O)[C@]34CCCN24)c1C	.	.	-	.	-	-
COCC(=O)NC1CCN(CC(=O)Nc2ccccc2[N+](=O)[O-])CC1	.	.	-	.	-	-
CC(=O)N[C@H](CC(C)C)C(=O)O	-	.	-	-	-	-
COc1ccc(-c2cc(C(F)(F)F)c(C#N)c(SCC(=O)O)n2)cc1OC	.	.	.	.	-	-
O=C(COc1ccc([N+](=O)[O-])cc1)NCc1ccncc1	.	.	-	.	-	-
CC[C@@H](c1ccccc1)n1c(=O)n2n(c1=O)[C@H]1[C@H](O)[C@H]3O[C@@H]3/C(=N/OCc3ccccc3)[C@@H]1CC2	.	.	-[13.5 µM]	.	.	-[17.5 µM]
C[C@@H](NCc1cc(Br)cc2[nH]c(=O)c(=O)[nH]c12)P(=O)(O)O	-	.	-	-	-	-
NC(=O)[C@@H]1CCCN1	-[0.00818 µM]	.	-	-	-	-
CC(C)c1cc(C(=O)Nc2cc(Br)ccc2O)no1	-	-	-	8.9µM	-	-
O=C(CSc1ccc2c(c1)OCCO2)Nc1ccc(Br)cc1	-	?	7.1µM	.	-	-
CC(=O)c1c(COC(=O)c2ccc(F)cc2)nc2ccccc2[n+]1[O-]	.	.	-	.	-	-
COC(=O)C(C(=O)OC)C(c1ccccc1)C(C(=O)c1ccccc1)[N+](=O)[O-] (stereo not drawn)	.	.	.	.	-	-
Cc1nc(-c2ccc(-n3nncc3-c3ccco3)cc2)cs1	.	.	25µM	.	-	-
NC(Cc1cc(I)c(Oc2cc(I)c(O)c(I)c2)c(I)c1)C(=O)O (stereo not drawn)	-	.	16µM	-	-	-
O=C(C[n+]1ccc(-c2cc(C(=O)Nc3cccc(C(F)(F)F)c3)c3ccccc3n2)cc1)c1cccc([N+](=O)[O-])c1	.	.	-	.	-	-
COc1ccc(NC(=O)CCc2nc(-c3ccc(C)cc3)no2)c(OC)c1	-	-103.5	?	-	-	-

Screens (PubChem)
